Laboratory results from PubChem BioAssay AID1851 (National Center for Advancing Translational Sciences (NCATS), 2009).
About 4,000 (25%) of roughly 16,000 compounds were called active. Not shown: some 26% with an inconclusive outcome. The list is a sample of the results. A number with no mark means an inactive call. Calls come from the whole dose curve; as a rule, active = well fitted curve in the direction sought with a large enough effect; inconclusive = small, poorly fitted or top-dose-only effect, or effect the other way; inactive = no such curve, though single readings can be large or run the other way.

Each compound was assayed against Cytochrome P450 2C9 (Homo sapiens) (UniProt P11712) (assay: Cytochrome panel assay with activity outcomes). Settings: recombinant CYP, pro-luciferin dealkylation, luminescence, p450-cyp2c9; series mostly up to 57.1 µM; activity, negative = inhibition: at the top concentration.
% is set by controls: 0 for no effect and ±100 for the full control effect.

Sequence of Cytochrome P450 2C9 (Homo sapiens) (P11712 whole entry, looked up): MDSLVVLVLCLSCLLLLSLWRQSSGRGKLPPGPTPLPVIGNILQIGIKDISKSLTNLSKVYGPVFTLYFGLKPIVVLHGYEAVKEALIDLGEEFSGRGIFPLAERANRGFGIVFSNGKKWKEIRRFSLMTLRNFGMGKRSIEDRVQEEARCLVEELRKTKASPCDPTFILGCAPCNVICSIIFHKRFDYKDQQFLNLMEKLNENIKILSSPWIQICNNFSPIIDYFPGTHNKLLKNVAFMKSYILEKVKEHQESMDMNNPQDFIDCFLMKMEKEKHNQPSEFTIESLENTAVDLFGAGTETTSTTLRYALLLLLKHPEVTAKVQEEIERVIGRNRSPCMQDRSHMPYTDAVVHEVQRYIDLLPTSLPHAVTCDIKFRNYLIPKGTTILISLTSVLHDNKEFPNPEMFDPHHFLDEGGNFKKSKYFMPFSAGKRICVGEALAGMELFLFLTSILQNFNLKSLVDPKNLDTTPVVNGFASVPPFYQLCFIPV

For `C=CCc1cccc(C2Nc3ccccc3C(=O)N2O)c1O` (stereo unspecified), which AC50 is on record?
The AC50 was 5.01 µM (active).

With `O=c1[nH]c2cc(Cl)ccc2c(O)c1-c1ccc(Oc2ccccc2)cc1` as the compound, how does the AC50 read?
Its AC50 is 12.6 µM (active).

How did the AC50 turn out when `O=S(=O)(NCc1cc(-c2ccc(Cl)cc2)no1)c1ccc(Cl)cc1` was run?
Its AC50 is 3.98 µM (active).

With `O=C(O)c1cc(=O)c2c(Cl)cc(Cl)cc2[nH]1` as the compound, how does the “activity, negative = inhibition” value read?
The value was -5.88%.

How did the activity, negative = inhibition turn out when `CC(C)=NO[C@@H](C)CN1CCCCc2nc(C)c(C)cc21` was run?
Its activity, negative = inhibition is 19.8% [at 11.4 µM].

For `C=CCOc1ccc2cccc(/C=N/NC(=O)c3cc4cc([N+](=O)[O-])ccc4s3)c2c1`, which “activity, negative = inhibition” value is on record?
Its value is -31.2%.

Which “activity, negative = inhibition” value does the source give for `O=S(=O)(c1cccc(C(F)(F)F)c1)N1CCC(c2cc(-c3cccc4ccccc34)n[nH]2)CC1` here?
The value was -13.6%.

How did the activity, negative = inhibition turn out when `Cc1ccc(S(=O)(=O)N[C@H]2COC(=O)C/C=C\[C@@H](C)[C@H](NS(=O)(=O)c3ccc(C)cc3)COC(=O)C/C=C\[C@H]2C)cc1` was run?
Its activity, negative = inhibition is 0.307% [at 11.4 µM].

`O=C(CSc1nc2ccccc2[nH]1)Nc1c(F)cccc1F` was tested. Which AC50 did it give?
Its AC50 is 12.6 µM (active).

For `O=C(O)/C=C/C(=O)Nc1ccc(F)cc1F`, which “activity, negative = inhibition” value is on record?
The value was -8.84%.

Which “activity, negative = inhibition” value does the source give for `COc1ccc(NC(=O)N2CC3(CCN(C(=O)c4c(C)noc4C)CC3)C2)cc1` here?
Its value is 5.26%.

How did the “activity, negative = inhibition” value turn out when `COc1ccc(C(O)c2nccn2Cc2ccccc2)cc1` (stereo unspecified) was run?
The value was -11.9%.

`O=C(c1cnccn1)N1CCC2(CCCN(c3ccccn3)C2)CC1` was tested. Which “activity, negative = inhibition” value did it give?
Its value is -3.22%.

Which “activity, negative = inhibition” value does the source give for `N[C@H](C(=O)O)c1nn[nH]n1` here?
The value was 11.8%.

`O=C(NCCCN1CCCC1=O)c1ccc(CNS(=O)(=O)c2ccc(F)cc2)cc1` was tested. Which “activity, negative = inhibition” value did it give?
Its value is -31.1%.

With `O=C1C(Cl)=C(Nc2ccc(S(=O)(=O)Nc3ccccn3)cc2)C(=O)c2ccccc21` as the compound, how does the AC50 read?
The AC50 was 2 µM (active).

`CCCC[C@@H]1C[C@H]1C(NC(=O)c1ccccc1)c1ccccc1` (stereo partly specified) was tested. Which AC50 did it give?
The AC50 was 7.94 µM (active).

Which “activity, negative = inhibition” value does the source give for `CN(C(=O)CCCOc1ccc2[nH]c(=O)ccc2c1)C1CCCCC1` here?
Its value is 25.2%.

Which AC50 does the source give for `O=C(NNC(=S)NC(=O)c1cccnc1)c1ccccc1` here?
The AC50 was 5.62 µM (active).

How did the AC50 turn out when `Cc1ccc(S(=O)(=O)N[C@@H](CCc2ccccc2)CC(=O)C(C)(C)C)cc1` was run?
Its AC50 is 3.98 µM (active).

How did the AC50 turn out when `CCC1(C)CC(CCNS(=O)(=O)c2ccc(C)cc2)(c2ccc(C)cc2)CCO1` (stereo unspecified) was run?
Its AC50 is 5.62 µM (active).

`N#C/C(=C\c1cc(Cl)cc(Cl)c1O)C(=O)NC1CCCCC1` was tested. Which AC50 did it give?
Its AC50 is 12.6 µM (active).

With `CCCCCC(=O)Nc1cccc(-c2nc3ncccc3o2)c1` as the compound, how does the AC50 read?
The AC50 was 17.8 µM (active).

With `COCCn1c(=O)c(-c2ccc(OC)cc2)nc2cnc(N3CCOCC3)nc21` as the compound, how does the “activity, negative = inhibition” value read?
Its value is 17.6%.

For `OC[C@@H]1O[C@@H](n2cnc3c(NC4CCCC4)ncnc32)[C@H](O)[C@H]1O`, which “activity, negative = inhibition” value is on record?
The value was -16.1%.

Which “activity, negative = inhibition” value does the source give for `C[C@@]12C(=O)OC(=O)[C@@]1(C)[C@@H]1CC[C@@H]2O1` here?
The value was 8.97%.
